In article PMC4336329 (PLoS ONE, 2015):
Screen size: about 310,000 compounds; about 14,000 (4.5%) showed an effect of 50% or more. Effects have a minus sign here. The entries come from a sample that favours strong results as a whole.

These compounds were tested against human ether-à-go-go-related gene (hERG) potassium channel (human, UniProt Q12809) (assay: primary screen, population patch clamp on CHO cells stably expressing hERG; higher = less effect of the substance).
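Further: peak tail current of the secondary pulse compared with the same well before compound.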

Chain of human ether-à-go-go-related gene (hERG) potassium channel (Q12809 whole entry, looked up): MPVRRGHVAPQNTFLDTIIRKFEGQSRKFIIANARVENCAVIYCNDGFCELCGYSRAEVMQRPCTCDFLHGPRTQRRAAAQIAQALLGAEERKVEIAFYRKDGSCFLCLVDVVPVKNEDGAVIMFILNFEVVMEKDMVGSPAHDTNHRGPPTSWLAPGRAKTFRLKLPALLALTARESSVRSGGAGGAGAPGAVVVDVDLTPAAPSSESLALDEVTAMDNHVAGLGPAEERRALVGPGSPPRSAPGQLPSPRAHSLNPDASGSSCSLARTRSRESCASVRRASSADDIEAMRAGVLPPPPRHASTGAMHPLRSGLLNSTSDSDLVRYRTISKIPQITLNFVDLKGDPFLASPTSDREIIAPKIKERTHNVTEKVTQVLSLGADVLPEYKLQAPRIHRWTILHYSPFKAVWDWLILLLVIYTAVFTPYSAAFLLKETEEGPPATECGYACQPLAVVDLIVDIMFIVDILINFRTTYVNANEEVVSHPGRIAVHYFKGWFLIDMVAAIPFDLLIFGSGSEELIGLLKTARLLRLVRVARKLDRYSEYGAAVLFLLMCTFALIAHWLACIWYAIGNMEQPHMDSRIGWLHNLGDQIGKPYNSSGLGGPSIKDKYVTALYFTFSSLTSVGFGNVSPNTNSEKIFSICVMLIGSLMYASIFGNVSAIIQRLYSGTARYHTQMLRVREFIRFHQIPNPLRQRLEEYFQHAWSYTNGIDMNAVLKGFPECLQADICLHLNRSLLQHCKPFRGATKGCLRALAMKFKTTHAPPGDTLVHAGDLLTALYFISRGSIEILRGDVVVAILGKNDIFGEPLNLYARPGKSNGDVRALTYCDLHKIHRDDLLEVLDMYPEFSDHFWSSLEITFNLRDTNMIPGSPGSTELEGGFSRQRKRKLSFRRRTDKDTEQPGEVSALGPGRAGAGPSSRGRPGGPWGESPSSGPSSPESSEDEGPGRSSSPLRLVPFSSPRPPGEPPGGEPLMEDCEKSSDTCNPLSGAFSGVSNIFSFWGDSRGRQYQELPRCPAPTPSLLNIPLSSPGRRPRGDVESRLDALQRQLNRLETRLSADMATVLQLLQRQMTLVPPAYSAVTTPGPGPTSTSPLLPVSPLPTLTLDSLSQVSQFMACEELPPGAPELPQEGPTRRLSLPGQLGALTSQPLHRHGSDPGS

Compound | hERG current change (%, negative = inhibition) at 10uM
Cc1ccc(S(=O)(=O)Nc2cccc(C(=O)N3CCCC3)c2)cc1F | -0.933%
O=C(COC(=O)c1cccnc1Nc1cccc(C(F)(F)F)c1)NCCN1C(=O)CSC1=O | -58.7%
COc1ccc(NC(=S)N2CCN(c3ccccn3)CC2)cc1 | -0.967%
COCCN(C(=O)C1CC1)c1nnc(-c2cccc(C)c2)s1 | -6.82%
COc1cccc(C2NC(=O)NC(C)=C2C(=O)Nc2ccc(C)cc2)c1OC (stereo not shown) | -6.16%
O=C1CS/C(=N/N=C/c2ccccc2)N1Cc1ccco1 | 1.4%
CC(C)c1ccc(NC2CCCN(C(=O)c3cnc4ccccn4c3=O)C2)cc1 (stereo not shown) | 12%
O=c1c(-c2ccc(O)cc2O)coc2cc(O)cc(O)c12 | -4.59%
Cc1ccccc1OCC(=O)N/N=C/c1cccc(Oc2ccc([N+](=O)[O-])cc2[N+](=O)[O-])c1 | 5.59%
NC(=O)C1CCN(Cc2cccc(OCc3ccccc3)c2)CC1.O=C(O)C(=O)O | -12%
COCCc1nnc(NC(=O)Cc2ccccc2)s1 | 4.67%
Cc1ccc(S(=O)(=O)C(CCC(=O)c2ccc(Cl)cc2)C(N)=O)cc1 (stereo not shown) | -28.9%
O=C(c1cccs1)N(Cc1cccc(F)c1)C1CCS(=O)(=O)C1 (stereo not shown) | -14.9%
CCOc1ccc(S(=O)(=O)Nc2ccccn2)c2ccccc12 | 10.7%
CN(C)CCNC(=O)/C(=C/c1ccc(-c2ccc(Cl)cc2Cl)o1)NC(=O)c1ccccc1 | -55.1%
O=C(CSc1nc(=O)n(CCCN2CCOCC2)c2c1CCCC2)Nc1ccc(Cl)cc1 | -77.7%
O=C(CNCC1(N2CCOCC2)CCCCC1)Nc1ccc(Cl)cc1 | -78.8%
COc1ccc(Cc2nnc(NC(=O)C(C)C)s2)cc1 | 11.2%
Cc1ccc(NC(=O)c2ccc(Br)o2)cc1S(=O)(=O)N(C)C | -54.7%
CCN1CCN(S(=O)(=O)c2ccc(Cl)c(C(=O)Nc3ccc(C(=O)N(CC)CC)cc3)c2)CC1 | 0.597%
CCCCn1c(CN2CCN(C(=O)c3ccco3)CC2)nc2c1c(=O)n(C)c(=O)n2C | -34.1%
Cc1ccc(C(=O)NCc2ccccc2CN2CCCC2)cc1S(=O)(=O)N1CCOCC1 | -61.4%
CC(Sc1nnc(C2CC2)n1C1CC1)C(=O)Nc1cccc(S(=O)(=O)N2CCOCC2)c1 (stereo not shown) | -11.8%
COc1cccc(OCC(O)CN2CCC(C)CC2)c1.Cl (stereo not shown) | -12.3%
CC(C)Cn1nc(C(=O)OCC(=O)NCC(F)(F)F)c2ccccc2c1=O | -78.2%
CC(=O)Nc1ccc(S(=O)(=O)N2CCC(C(=O)NCCc3ccc(Cl)cc3)CC2)cc1 | 5.7%

Compound | hERG current change (%, negative = inhibition) at 10uM
Fc1ccccc1CN(CCN1CCOCC1)C(=S)Nc1ccccc1Cl | -6.77%
COc1cc(OC)cc(C(=O)NNC(=O)CCOc2ccccc2OC)c1 | 7.89%
CC(=O)N1c2ccc(S(=O)(=O)N3CCCC(C(=O)NCc4ccc(Cl)cc4)C3)cc2CC1C (stereo not shown) | -2.85%
O=C(CSc1nc(NS(=O)(=O)c2ccccc2)cc(=O)[nH]1)Nc1ccccc1C(F)(F)F | 9.04%
Cc1ccc(N2C(=O)C(NC(=O)c3ccccc3F)(C(F)(F)F)C3=C2CC(C)(C)CC3=O)cc1 (stereo not shown) | 6.43%
Cc1ccc(Nc2cc(C)c3ccc(O)cc3n2)cc1C.Cl | -58.5%
CC1CC(C)CN(C(=O)c2ccc(-c3ccc([N+](=O)[O-])cc3)o2)C1 (stereo not shown) | -69.1%
CN(C)CCN(C(=O)C1=COCCO1)c1nc2ccc(Cl)cc2s1.Cl | -73.1%
CC(OC(=O)c1ccc(S(=O)(=O)NCc2ccco2)cc1)C(=O)Nc1ccc(Cl)cn1 (stereo not shown) | -39.8%
CCc1[nH]c(=S)c(C#N)c2c1CCCC2 | 14.9%
O=C(CCC(=O)N1CCOc2ccc(Cl)cc21)NCCN1CCOCC1 | 3.97%
COc1cc(NC(=O)CN2C(=O)NC(c3ccccc3)(c3ccccc3)C2=O)cc(OC)c1 | 5.79%
CCC(C)c1ccc(S(=O)(=O)N2CCN(C(C)CC(=O)O)CC2)cc1 (stereo not shown) | 3.41%
Cc1ccc(C2=NN(C(=O)CSc3nnnn3C)C(c3ccco3)C2)cc1 (stereo not shown) | 17.1%
CC(C)CN1CCN(Cc2cc3ccccc3[nH]2)CC1CCO (stereo not shown) | -8.69%
CCOc1ccc2oc(=O)cc(CN3CCN(Cc4ccccc4)CC3)c2c1 | -56.7%
COc1ccc2[nH]c3c(N4CCN(Cc5ccc6c(c5)OCO6)CC4)ncnc3c2c1 | -18.8%
COc1ccc(C(=O)N2CCN(c3ncccn3)CC2)cc1S(=O)(=O)N1CCOCC1 | 6.96%
CC1CCN(Cc2ccc(NC(=O)C3CCN(c4nnc(-n5cccc5)s4)CC3)cc2)CC1 | 1.05%
CC(C)N1CCc2c(sc(NC(=O)Cc3ccccc3)c2C(N)=O)C1.Cl | -11.5%
Cn1c(=O)cc(SCC(=O)NCCC2=CCCCC2)c2cc(Cl)ccc21 | 5.01%
CC(C)(C)c1cc(-c2n[nH]c(=S)n2-c2ccc(Cl)cc2)n[nH]1 | 17.3%
Cc1onc(-c2ccccc2Cl)c1C(=O)N1CCOC12CCCCC2 | 1.15%
CCOc1ccccc1NS(=O)(=O)c1cc2c3c(c1)C(C)C(=O)N3CCC2 (stereo not shown) | 5.26%
CC1CCCC(C)N1c1ccc(S(=O)(=O)N2CCOCC2)cc1Cl (stereo not shown) | 11.5%
Cc1ccc(F)cc1NC(=O)CSCc1c(C)noc1C | -3.15%
